Screening data from PubChem.
This is a sample that favours compounds with a hit; in the whole collection about 1.2% have one here.
EPAC2 ag: EPAC2 (human) agonism | Potency, µM (series often up to 154 µM), inactives show top-dose activation, most hits filed as activators | 360,000 tested, 0.079% active | Q8WZA2 | AID 720711 | EPAC2 activation, biochemical qHTS; response scale: 100% = 6.5 mM cAMP response; also: nearly all actives have a fitted effect of over 50% in size
Target sequence (Q8WZA2 whole entry, looked up): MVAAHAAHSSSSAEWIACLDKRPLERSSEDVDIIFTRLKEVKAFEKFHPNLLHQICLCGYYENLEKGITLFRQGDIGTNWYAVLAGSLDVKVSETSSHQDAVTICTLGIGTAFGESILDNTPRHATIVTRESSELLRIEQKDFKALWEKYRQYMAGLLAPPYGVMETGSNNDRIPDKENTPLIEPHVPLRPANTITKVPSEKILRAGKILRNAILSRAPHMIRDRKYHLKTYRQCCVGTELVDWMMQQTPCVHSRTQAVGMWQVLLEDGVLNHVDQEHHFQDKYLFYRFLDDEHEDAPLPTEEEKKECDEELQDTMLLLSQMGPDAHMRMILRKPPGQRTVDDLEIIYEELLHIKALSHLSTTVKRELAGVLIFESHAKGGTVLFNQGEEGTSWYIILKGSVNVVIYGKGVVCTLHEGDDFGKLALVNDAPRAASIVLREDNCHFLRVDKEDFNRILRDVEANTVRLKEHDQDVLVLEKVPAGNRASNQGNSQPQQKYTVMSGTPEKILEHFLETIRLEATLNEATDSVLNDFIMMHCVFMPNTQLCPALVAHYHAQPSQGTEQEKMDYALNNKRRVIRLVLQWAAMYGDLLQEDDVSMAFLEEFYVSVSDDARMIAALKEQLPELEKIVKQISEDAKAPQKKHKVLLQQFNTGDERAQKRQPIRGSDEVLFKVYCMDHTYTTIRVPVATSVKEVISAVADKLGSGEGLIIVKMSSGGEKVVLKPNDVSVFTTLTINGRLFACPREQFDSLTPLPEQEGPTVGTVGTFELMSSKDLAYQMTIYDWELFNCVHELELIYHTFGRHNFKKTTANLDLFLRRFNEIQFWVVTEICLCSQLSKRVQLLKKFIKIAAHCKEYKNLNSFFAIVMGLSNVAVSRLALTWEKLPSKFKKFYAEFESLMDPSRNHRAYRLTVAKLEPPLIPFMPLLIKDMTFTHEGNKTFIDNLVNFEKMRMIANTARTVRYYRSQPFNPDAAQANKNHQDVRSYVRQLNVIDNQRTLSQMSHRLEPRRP
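Compounds were titrated in qHTS against a Rap1B-BODIPY-GDP (250 nM) complex with EPAC2 (100 nM) and GDP (50 uM). BODIPY-GDP release tracked at 480/540 nm over 30 min at room temperature, normalized to 6.5 mM cAMP.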
EPAC1 agonist: activates human EPAC1 exchange factor. O95398. EPAC1 agonist qHTS, biochemical assay; response scale: 100% = response to 6.5 mM cAMP. Potency, µM (series often up to 154 µM), inactives show at the top dose activation, actives largely listed as activators. 360,000 tested, 0.073% active. AID 720707; also: nearly all actives have a fitted effect of over 60% in size
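Multi-concentration qHTS readout: loss of Rap1B-bound BODIPY-GDP fluorescence driven by 100 nM EPAC1 with excess GDP (50 uM), monitored kinetically at room temperature; agonist response expressed relative to 6.5 mM cAMP.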
USP1 inh: blocks the human USP1/UAF1 deubiquitinase complex | O94782 | AID 743255 | recombinant USP1/UAF1, Ub-Rhodamine cleavage fluorescence | 390,000 tested, 0.23% active | Potency, µM (series often up to 57.1 µM), for inactives: top-dose activity change, negative = inhibition, hits mostly inhibitors; also: % is scaled to controls: 0 for no effect and ±100 for the full control effect; nearly all actives have a fitted effect of over 60% in size
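High-throughput fluorogenic screen: 1nM USP1/UAF1 complex, Ub-Rho substrate 150nM final, 50mM HEPES pH 7.8 with 0.5mM EDTA, 0.1 mg/ml BSA, 1mM TCEP and 0.01% Tween-20.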
VDR inh: blocks the human vitamin D receptor; Potency, µM, without a hit: max response, negative = inhibition, usual class: inhibitors; 400,000 tested, 0.93% active; VDR-SRC2-3 peptide fluorescence polarization, 2 h; also: % is scaled to controls: 0 for no effect and ±100 for the full control effect
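FP read-out; VDR + SRC2-3 coactivator peptide; 23 nl compound by pintool; 2 h RT incubation; reagents held at 4 deg C, protected from light.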
EPAC2 antag: antagonists of human EPAC2; Q8WZA2; EPAC2 GEF exchange of Rap1B-BODIPY-GDP, fluorescence; Potency, µM (series often up to 114 µM), inactives show top-dose activity, negative = inhibition, hits mostly inhibitors; 360,000 tested, 0.18% active; AID 720708; also: % is scaled to controls: 0 for no effect and ±100 for the full control effect; nearly all actives have a fitted effect of over 45% in size
EPAC1 antag: blocks human EPAC1 exchange factor. O95398. EPAC1 GEF assay, Rap1b-BODIPY-GDP exchange fluorescence. Potency, µM (titrated, usually from 115 µM), without a hit: at the top dose activity change, negative = inhibition, usual class: inhibitors. 360,000 tested, 0.14% active;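 also: plate controls were vehicle for no effect and positive control for full effect; nearly all actives have a fitted effect of over 50% in size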
An asterisk follows results filed as active; [ ] = another dose, or the depositor's remark. Calls follow the shape of the dose curve; as a rule, active = well fitted curve in the direction sought with a large enough effect; inconclusive = small, poorly fitted or top-dose-only effect, or another doubt; inactive = no such curve, though single readings can be large; an effect the other way counts as inactive or inconclusive. Potency is read from the fitted curve at half-maximal effect.

For COc1cc(OC)c2c(c1C(CCN1CCCC1)c1ccc(N(C)C)cc1)OC(=O)CC2c1ccc(N(C)C)cc1 (stereo unspecified) the results were VDR inh 4%.
c1ccc(-c2nn[nH]n2)c(Nc2cccc3c2CCCC3)c1 was read as VDR inh 40µM*.
`COc1ccc(C(C2C(=O)CC(C)(C)CC2=O)C2C(=O)CC(C)(C)CC2=O)cc1` gave EPAC2 ag -1%, EPAC1 agonist 2%, USP1 inh -15%, VDR inh 56µM*, EPAC2 antag -13% and EPAC1 antag -8%.
For Cc1ccc(S(=O)(=O)n2c([N+](=O)[O-])cnc2C)c(C)c1C the results were EPAC2 ag 3%, EPAC1 agonist 3%, USP1 inh -16%, VDR inh 45µM*, EPAC2 antag 1% and EPAC1 antag 1%.
For O=C(c1cccc(F)c1)N1CCC2(CCCN(c3cccc(-c4ccccc4)c3)C2)CC1 the results were VDR inh -14%.
C[N+]1(C)[C@@H]2CC(OC(=O)C(O)(c3cccs3)c3cccs3)C[C@H]1[C@@H]1O[C@@H]12 (stereo partly specified) was read as VDR inh 10%.
O=S(c1cc(Cl)cc(Cl)c1O)c1cc(Cl)cc(Cl)c1O was read as EPAC2 ag -7%, EPAC1 agonist -5%, VDR inh 40µM*, EPAC2 antag 38µM* and EPAC1 antag 40µM*.
For CC(=O)Nc1ccc(S(=O)(=O)NNC(=O)c2ccc([N+](=O)[O-])cc2)cc1 the results were EPAC2 ag 12%, EPAC1 agonist 16%, USP1 inh -17%, VDR inh 3%, EPAC2 antag -2% and EPAC1 antag -13%.
For CCc1nnc(NC(=O)c2ccc(S(=O)(=O)N3CCCC3)cc2)s1 the results were EPAC2 ag -3%, EPAC1 agonist -4%, USP1 inh -15%, VDR inh 6%, EPAC2 antag 7% and EPAC1 antag 15%.
C=CCN(c1ccc(C(=O)Nc2ccc(NC(C)=O)cc2)cc1)S(C)(=O)=O was read as EPAC2 ag 13%, EPAC1 agonist 13%, USP1 inh -13%, VDR inh 35µM*, EPAC2 antag 7% and EPAC1 antag 3%.
Screening COc1cccc([C@@H]2Oc3ccc(Br)cc3C[C@H]2O)c1 returned VDR inh -5%.
COc1cccc([C@@H]2Oc3ccc(Br)cc3C(=O)[C@H]2OC(=O)NS(=O)(=O)c2ccc(C)cc2)c1 was read as VDR inh -11%.
For O=C(CSc1ccccn1)N1CCCC(Nc2ccccc2)C1 (stereo unspecified) the results were EPAC2 ag 10%, EPAC1 agonist 14%, USP1 inh -26%, VDR inh -1%, EPAC2 antag 0% and EPAC1 antag -1%.
CCCCN1CCc2c([nH]c3c(C)cccc23)C1=O was read as EPAC2 ag 0%, EPAC1 agonist -3%, USP1 inh -13%, VDR inh 14µM*, EPAC2 antag 8% and EPAC1 antag -7%.
Screening COc1ccc(C2CC(c3ccco3)n3ncnc3N2)cc1 (stereo unspecified) returned EPAC2 ag 8%, EPAC1 agonist 5%, USP1 inh -4%, VDR inh inconclusive, EPAC2 antag -1% and EPAC1 antag -13%.
Screening CC(C)C[C@@H](NC(=O)[C@@H](Cc1ccccc1)NC(=O)c1cnccn1)B(O)O returned VDR inh 14%.
CCCCCCCCCCCCCCCC[N+](C)(C)CC was read as EPAC2 ag -4%, EPAC1 agonist -32%, USP1 inh inconclusive, VDR inh -5%, EPAC2 antag -11% and EPAC1 antag inconclusive.
Screening C/C=C/C=C/C(=O)N1CC2(CC(c3cccc(NC(=O)CCCCC)c3)=NO2)C[C@H]1C(N)=O (stereo partly specified) returned EPAC2 ag -8%, EPAC1 agonist -12%, USP1 inh -11%, VDR inh 79µM*, EPAC2 antag -7% and EPAC1 antag -3%.
C=CCn1c(SCC)nc2ccccc2c1=O was read as VDR inh -2%.
